Screens: PubChem, Broad Institute
These entries were drawn from the full list.
aSyn 5UTR act: Activators via SNCA 5'UTR binding, MLPCN; alpha-synuclein 5'UTR reporter, activators screen; activity score, % (tested at 7.5 µM), hits read low; 300,000 compounds, 7.1% hits; in the data active means activity score below about -60%
Numbers without * were called inactive.

SMILES	aSyn 5UTR act
O=C(N/N=C/C(Br)=C/c1ccccc1)c1cnccn1	-110*
COc1ccccc1N1CCN(/N=C/C=C\c2ccco2)CC1	-136*
O=C(NCc1ccccn1)c1cc(-c2ccccc2)on1	-79*
CC(=O)N(C)c1ccc(N=NC2C(=O)N(C(N)=S)N=C2C)cc1 (stereo not drawn)	-93*
Cc1csc2ncc(C(=O)Nc3ccccc3F)c(=O)n12	-205*
O=C(O)c1ccc(N/N=C2/CCCc3ccccc32)cc1	-82*
c1ccc2c(NCCc3c[nH]c4ccccc34)c3ccccc3nc2c1	-549*
CCS(=O)(=O)n1nc(-c2ccc(Cl)cc2)nc1SCc1ccccc1	-110*
CCN(CC)c1ccc(NC(=O)CCCCC(=O)Nc2ccc(N(CC)CC)cc2)cc1	63
Cc1ccc(O)c(N=Nc2ccc(S(=O)(=O)N3CCCC3)cc2)c1	-70*
CC(C)OC(=O)CNc1n[nH]c(=S)[nH]c1=O	-131*
O=C(O)c1cc(N/N=C/c2ccc(-c3ccccc3)cc2)ccc1Cl	-202*
CC(C)NC(=O)c1ccc(COc2ccc(C(C)(C)C)cc2)o1	-136*
Cc1ccc(-c2csc(N=C(N)N)n2)cc1	-116*
c1ccc(-c2nc3c([nH]2)CCc2nonc2-3)cc1	-66*
COc1ccc(Nc2cc(C)c3c(O)cccc3n2)cc1	-140*
Clc1ccc(CSc2ccc(-c3ccccn3)nn2)cc1	-132*
Clc1cc2nc3ccccn3c2cc1Cl	-115*
CCc1c(C)nc2cc(-c3ccc(Cl)cc3)[nH]n2c1=O	-98*
Cc1cccn2cc(CNc3ccccc3)nc12	-73*
CCC(=O)Nc1cccc(NC(=S)NC(=O)c2ccccc2)c1	-183*
Cc1ccccc1-c1noc(-c2cccs2)n1	-251*
COc1ccccc1Cn1c(/C=C/c2ccccc2)nc2ccccc21	-111*
N#C/C(=C\c1ccc([N+](=O)[O-])cc1)C(=O)Nc1ccccc1O	-112*
COc1cc(C2C(C#N)=C(N)Oc3cc4c(cc32)OCO4)cc(OC)c1OC (stereo not drawn)	111
SMILES	aSyn 5UTR act
COc1cc(OC)c(C(=O)O/N=C(\N)c2ccc(C)cc2)cc1OC	-66*
COc1ccc(/C=C2\SC(=O)N(CCNC(=O)C3=COCCO3)C2=O)cc1	-129*
O=C(Nc1nc2ccc(F)cc2s1)C1=NN(c2ccccc2)C(=O)CC1	-97*
C/C(=N\Nc1ccccc1C(=O)O)c1ccncc1	-132*
COc1ccc(/C=C2\SC(=O)N(CCNC(=O)Cc3coc4cc(OC)ccc34)C2=O)cc1	-70*
O=C(Cc1ccc(Cl)cc1)c1ccc(O)cc1	-151*
Cc1nccc(-c2cc(-c3ccc(Cl)cc3Cl)no2)n1	-135*
Oc1ccc(/C=N/Nc2ccnc3cc(Cl)ccc23)c(O)c1	-227*
Cc1cccc(C(=O)n2c(=S)nc3ccccn32)c1	-102*
CC(C)(C)NC(=S)NNC(=O)c1cccc(Br)c1	-121*
Nc1nonc1C(=O)N/N=C/c1ccc(-c2cccc(C(=O)O)c2)o1	-63*
Cc1cc(/C(N)=N/OC(=O)Nc2ccc(Cl)cc2)no1	-92*
CC(C)COc1ccc(-c2nnc(-c3ccco3)o2)cc1	86
Cc1ccc(-c2onc3ccc(Cl)cc23)cc1	-63*
Cc1ccc(NC(=O)c2sc(N)nc2C)cc1	-185*
COc1cccc(-c2cc(C(=O)NC3CCCC3)no2)c1	-115*
Cc1ccsc1/C=N/NC(=O)c1ccco1	-81*
O=C(COc1ccc(Cl)cc1Cl)Nc1cccc(-c2ccc(N3CCOCC3)nn2)c1	-72*
CC1CCc2c(sc(/N=C/c3ccco3)c2C(N)=O)C1 (stereo not drawn)	-125*
CC1CCCN(C(=O)Cn2nnc(-c3ccccc3F)n2)C1 (stereo not drawn)	-103*
COc1cccc(-c2nc(-c3ccccn3)no2)c1OC	-219*
Cc1cnc(C(=O)Nc2ccccc2F)cn1	-91*
Cc1occc1-c1nnc(-c2cc([N+](=O)[O-])cc([N+](=O)[O-])c2)o1	-133*
O=C1CN(c2nc(-c3cccnc3)nc3scc(-c4ccccc4)c23)CCN1	-90*
CC(C)CC(NC(=O)CNC(=O)C1O[C@@H]2OC(C)(C)O[C@@H]2[C@H]2OC(C)(C)O[C@@H]12)C(=O)O (stereo partly drawn)	-84*
SMILES	aSyn 5UTR act
O=C(Nc1ccccc1)Nc1ccc2ccccc2c1	-141*
COc1ccccc1/C=C/C=N/NC(=O)c1cnccn1	-69*
CCC(NC(=O)c1cc(COc2ccc(Cl)cc2OC)on1)c1ccncc1 (stereo not drawn)	-121*
Cc1c(C(N)=O)sc2nc(-c3ccccc3)cn12	-105*
O=C(Nc1ccc(Cl)cc1)OCc1ccccn1	-134*
Cc1ccc(-c2cc3c(N=O)c4ccccc4c-3n[nH]2)cc1	92
Nc1ccc(-c2ncc(-c3ccccc3)o2)cc1	86
O=C(Nc1nc2ccsc2c(=O)s1)C1CCC1	-96*
Cc1ccc(Oc2nccc(-c3ccc(Cl)cc3)n2)cc1	-67*
O=C(Nc1ccccc1Cl)c1cccc(COc2cc(Cl)ccc2Cl)c1	-120*
COc1ccc(-c2nnc(SCc3ccccc3F)o2)cc1OC	-66*
